# Reference: PubChem BioAssay AID588477 (NMMLSC, 2011)
# A number with no mark means an inactive call. Active and inactive are the calls of the source.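 Rule for the calls: active = valid curve fit with half-effect dose at most 10 µM and total binding change across doses of 30 points or more; inactive = the rest.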
# Test system: Rac wt
# Experiment: inhibitors of Bodipy-GTP binding across eight GTPases, SAR follow-up, selectivity assay for Cdc42 probe extension project, biochemical, round 1 SAR, Mg buffer, multiplex flow cytometry (AID 588477)
# Settings: GST-GTPase beads; series mostly up to 100 µM; percent response (remaining binding): at the top concentration
SMILES,outcome,percent response (remaining binding)
O=C(C#Cc1ccccc1)c1cccc([N+](=O)[O-])c1,inactive,–
NS(=O)(=O)c1ccc(N2N=C(c3ccccc3)CC2c2ccccc2)cc1 (stereo not drawn),–,94.6%
COc1ccc(C2CC(c3ccccc3)=NN2c2ccc(S(N)(=O)=O)cc2)cc1 (stereo not drawn),–,91.3%
